Where a name gives a salt, the structure may show the parent alone. ± gives the standard deviation.

In this test the test system is Jurkat. The experiment in a line: mean cell size (FSC-A) relative to DMSO control (fraction of control); higher = larger cells. As to conditions: 48 h. The procedure, abridged:
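Jurkat cells at 600 cells/µl were incubated for 1 h and then treated for 48h with the Enzo Screen-Well FDA Approved Drug Library v2.0 at 25µM, with DMSO at 0.9% (v/v) final. Compounds that reduced counts below 20% of controls were retested in 10-fold dilutions down to 25nM. Cell count and mean cell size, taken as forward scatter area, were measured by flow cytometry relative to solvent-only controls. Each plate carried 6-12 controls, and values are means of 3 biological replicates.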
Turning to `Clc1ccc(CCC(Cn2ccnc2)Sc2c(Cl)cccc2Cl)cc1` (configuration not stated) [Butoconazole Nitrate] (concentration: 25 µM), the mean cell size is 0.953 ± 0.05.

`Nc1ncnc2c1ncn2[C@@H]1O[C@H](CO)[C@@H](O)[C@H]1O` [Adenosine] (concentration: 25 µM) gave a mean cell size of 1 ± 0.041.

Regarding `Cc1c(O)cccc1C(=O)N[C@@H](CSc1ccccc1)[C@H](O)CN1C[C@H]2CCCC[C@H]2C[C@H]1C(=O)NC(C)(C)C` [Nelfinavir Mesylate] (concentration: 2.5 µM), the mean cell size turned out to be 1.03 ± 0.015.

As for `Nc1ccn([C@@H]2O[C@H](CO)[C@@H](O)[C@@H]2O)c(=O)n1` [Cytarabine] (concentration: 25 nM), the mean cell size amounted to 1.18 ± 0.05.

Regarding `CC(=O)OC(C)C[N+](C)(C)C` (configuration not stated) [Methacholine Chloride] (concentration: 25 µM), the mean cell size was 1.05 ± 0.022.

The compound `O=C(O)C[C@H](O)C[C@H](O)/C=C/c1c(C2CC2)nc2ccccc2c1-c1ccc(F)cc1` [Pitavastatin Calcium] (concentration: 25 µM) showed a mean cell size of 0.9938 ± 0.0093.

As for `COc1c(C)c2c(c(O)c1C/C=C(\C)CCC(=O)OCCN1CCOCC1)C(=O)OC2` [Mycophenolate Mofetil] (concentration: 25 µM), the mean cell size turned out to be 0.892 ± 0.0081.

In turn, `C[C@@H](c1ncncc1F)[C@](O)(Cn1cncn1)c1ccc(F)cc1F` [Voriconazole] (concentration: 25 µM) registered a mean cell size of 0.963 ± 0.043.

Compound `OC[C@@H](O)[C@@H](O)[C@H](O)[C@H](O)CO` [Mannitol] (concentration: 25 µM) displayed a mean cell size of 0.947 ± 0.041.

As to `NS(=O)(=O)c1cc2c(cc1C(F)(F)F)NCNS2(=O)=O` [Hydroflumethiazide] (concentration: 25 µM), the mean cell size was determined as 0.944 ± 0.048.

For the compound `Oc1c(Cl)cc(Cl)c(Cl)c1Cc1c(O)c(Cl)cc(Cl)c1Cl` [Hexachlorophene] (concentration: 2.5 µM), the mean cell size was 0.904 ± 0.016.

With `Cc1cccc(C)c1OCC(=O)N[C@@H](Cc1ccccc1)[C@@H](O)C[C@H](Cc1ccccc1)NC(=O)[C@H](C(C)C)N1CCCNC1=O` [Lopinavir] (concentration: 25 µM), the mean cell size came out at 0.8546 ± 0.0077.

`O=c1n(CCCN2CCN(c3cccc(Cl)c3)CC2)nc2ccccn12` [Trazodone·HCl] (concentration: 25 µM): the mean cell size was found to be 0.967 ± 0.045.

Compound `CCCc1nn(C)c2c(=O)[nH]c(-c3cc(S(=O)(=O)N4CCN(C)CC4)ccc3OCC)nc12` [Sildenafil Citrate] (concentration: 25 µM) had a mean cell size of 1.02 ± 0.055.

Consider `CN(CCOc1ccc(CC2SC(=O)NC2=O)cc1)c1ccccn1` (configuration not stated) [Rosiglitazone] (concentration: 25 µM), for which the mean cell size turned out to be 0.996 ± 0.063.

`COC1=CC(=O)C[C@@H](C)[C@]12Oc1c(Cl)c(OC)cc(OC)c1C2=O` [Griseofulvin] (concentration: 2.5 µM): the mean cell size was 0.975 ± 0.02.

In turn, `CC(C[N+](C)(C)C)OC(N)=O` (configuration not stated) [Bethanechol Chloride] (concentration: 25 µM) displayed a mean cell size of 0.926 ± 0.034.

Turning to `CS(=O)(=O)OCCCCOS(C)(=O)=O` [Busulfan] (concentration: 25 µM), the mean cell size worked out at 1.03 ± 0.016.

`O=C(N[C@H](CO)[C@H](O)c1ccc([N+](=O)[O-])cc1)C(Cl)Cl` [Chloramphenicol] (concentration: 25 µM) registered a mean cell size of 0.949 ± 0.022.

`NS(=O)(=O)c1cc(C(=O)O)c(NCc2ccco2)cc1Cl` [Furosemide] (concentration: 25 µM): the mean cell size was 0.932 ± 0.034.

`Nc1nc(F)nc2c1ncn2[C@@H]1O[C@H](COP(=O)(O)O)[C@@H](O)[C@@H]1O` [Fludarabine Phosphate] (concentration: 2.5 µM) had a mean cell size of 1.327 ± 0.0094.

On to `NC(=O)NO` [Hydroxyurea] (concentration: 25 µM), for which the mean cell size was determined as 0.958 ± 0.017.

The compound `O=S(=O)(O)CCS` [Mesna] (concentration: 25 µM) came in with a mean cell size of 1.06 ± 0.026.

In turn, `Oc1ccc(C2CNCCc3c2cc(O)c(O)c3Cl)cc1` (configuration not stated) [Fenoldopam Mesylate] (concentration: 25 µM) had a mean cell size of 0.886 ± 0.059.

Take `CC1(C)O[C@@H]2[C@@H](CO[C@@]3(COS(N)(=O)=O)OC(C)(C)O[C@@H]23)O1` [Topiramate] (concentration: 25 µM): the mean cell size was determined as 0.969 ± 0.024.

As to `Nc1ncn([C@H]2C[C@H](O)[C@@H](CO)O2)c(=O)n1` [Decitabine] (concentration: 2.5 µM), the mean cell size is 1 ± 0.018.

As for `COC(=O)[C@H](c1ccccc1Cl)N1CCc2sccc2C1` [Clopidogrel Hydrogen Sulfate] (concentration: 25 µM), the mean cell size was determined as 0.981 ± 0.051.

For the origin of these results see the supplement of paper PMC4709259.
